# A number with no mark means an inactive call. The rule behind the calls is not given here.
# Tested on: Aerobactin synthetase IucA (Klebsiella pneumoniae hvKP1)
# Experiment: Biochemical IucA enzyme inhibition primary screen of the Spectrum library (AID 1346200);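 note: 100% = wells without compound and 0% = wells lacking enzyme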
# Conditions: malachite green pyrophosphate, A620, at 8 µM, stronger effect = lower value
row,SMILES,activity remaining [%]
1,CC(=O)OCC(=O)[C@@]1(O)CCC2C3CCC4=CC(=O)CC[C@]4(C)[C@@]3(F)[C@@H](O)C[C@@]21C (stereo partly specified),91.4
2,CC(=O)N[C@@H](CC(=O)O)C(=O)O,110
3,O=C(Cc1ccccc1)NO,109
4,O=C(O)c1cc(=O)c2cccc(O)c2[nH]1,97.3
5,COc1cccc(O)c1O,110
6,CN(Cc1cc(Br)cc(Br)c1N)C1CCCCC1,112
7,Cc1cccc(C(=O)O)c1O,91.3
8,O=C(O)c1cc(=O)c(O)c2c(O)c(O)ccc2c1,90.4
9,CC1(C)O[C@@H]2CC3C4C[C@H](F)C5=CC(=O)CC[C@]5(C)C4[C@@H](O)C[C@]3(C)[C@]2(C(=O)CO)O1 (stereo partly specified),118
10,Oc1c(Br)cc(Br)c2cccnc12,113
11,COc1cccc2c1C(=O)c1c(O)c3c(c(O)c1C2=O)C[C@@](O)(C(C)=O)C[C@@H]3O[C@H]1C[C@H](N)[C@H](O)[C@H](C)O1,75.3
12,Cc1cccc2c3c(ccc12)C1=C(C(=O)C3=O)C(C)CO1 (stereo unspecified),114
13,CC(C(=O)O)c1ccc(N2Cc3ccccc3C2=O)cc1 (stereo unspecified),103
14,CCC(C)C(=O)OC1[C@@H]2CC3=C4CC(=O)O[C@@H](c5ccoc5)[C@]4(C)CCC3C(C)(C2=O)[C@@H](CC(=O)OC)C1(C)C (stereo partly specified),125
15,CN(C)CC[C@H](c1ccc(Cl)cc1)c1ccccn1,90.6
16,COc1ccc2cc3[n+](cc2c1OC)CCc1cc2c(cc1-3)OCO2,86.3

# From PubChem BioAssay
